# Records with an inconclusive call do not appear. Values without a mark were called inactive. Calls of active or inactive are those of the source. Unless noted, calls come from the whole dose curve.
# Target: Peroxisome proliferator-activated receptor gamma (Homo sapiens) (UniProt P37231)
# Experiment: qHTS assay to identify small molecule agonists of the peroxisome proliferator-activated receptor gamma (PPARg) signaling pathway (AID 743094; active = well fitted activation curve with a large enough effect in the signal ratio in the repeat runs, not every such curve was filed as active; the % refers to the signal ratio)
# Details: HEK293H PPARg-UAS-bla, beta-lactamase FRET ratio, 17 h; series mostly up to 57 µM; activation: at the top concentration
# In short: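 Quantitative HTS agonist mode: stable HEK293H line with UAS-beta-lactamase reporter under PPARg control, 17 h compound exposure at 37C, fluorescence after 1 h FRET substrate loading at room temperature.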
# % is set by controls: 0 for no effect and ±100 for the full control effect.
# Chain of Peroxisome proliferator-activated receptor gamma (Homo sapiens) (P37231 whole entry, looked up): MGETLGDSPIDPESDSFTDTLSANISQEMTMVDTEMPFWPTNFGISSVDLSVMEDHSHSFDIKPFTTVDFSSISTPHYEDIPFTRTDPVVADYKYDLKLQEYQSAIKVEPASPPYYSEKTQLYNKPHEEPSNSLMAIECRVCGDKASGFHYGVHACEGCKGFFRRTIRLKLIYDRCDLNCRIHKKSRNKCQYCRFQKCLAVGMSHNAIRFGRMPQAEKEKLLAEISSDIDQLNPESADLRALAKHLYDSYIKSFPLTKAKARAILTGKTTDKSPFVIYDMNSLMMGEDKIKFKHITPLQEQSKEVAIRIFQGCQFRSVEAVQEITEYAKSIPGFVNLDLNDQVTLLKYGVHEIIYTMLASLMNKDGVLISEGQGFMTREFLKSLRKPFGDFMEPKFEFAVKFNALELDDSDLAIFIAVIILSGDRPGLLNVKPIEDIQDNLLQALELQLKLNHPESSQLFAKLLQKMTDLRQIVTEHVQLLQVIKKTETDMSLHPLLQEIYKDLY
Structure (SMILES),activation,outcome
c1cc(CN2CCCCC2)cc(OCCCNc2nc3ccccc3s2)c1,-9.73%,–
CC(C=O)Cc1ccc(C(C)C)cc1 (configuration not stated),6.08%,–
Cc1nccn1CC1CCc2c(c3ccccc3n2C)C1=O (configuration not stated),–,inactive
CC(C)(O)Cc1ccccc1,-4.07%,–
CCOC(=O)[C@H](CCc1ccccc1)N[C@@H](C)C(=O)N1CCC[C@H]1C(=O)O,-3.86%,–
COc1nc(C)nc(N)n1,-0.704%,–
C=C[Si](OC)(OC)OC,-6.32%,–
CC/C=C\C#N,-6.99%,–
COC(=O)CCCCCCCCC(=O)OC,-2.34% [at 78.9 µM],–
C#CC(C)(O)CC(C)C (configuration not stated),1.8%,–
CCC(=O)/C=C/c1ccc(OC)cc1,9.49%,–
CN(C)CCOC(c1ccc(Cl)cc1)c1ccccn1 (configuration not stated),-1.71%,–
NC(=O)c1ncn([C@@H]2O[C@H](CO)[C@@H](O)[C@H]2O)c1O,-1.44%,–
CC(C)(C)CC(C)(C)N,-4.32%,–
CC(=O)c1ccc(C)cc1,-3.1%,–
Cc1cc(C)cc(OCC2CNC(=O)O2)c1 (configuration not stated),2.27%,–
NCC[C@H](O)C(=O)N[C@@H]1C[C@H](N)[C@@H](O[C@H]2O[C@H](CN)[C@@H](O)[C@H](O)[C@H]2O)[C@H](O)[C@H]1O[C@H]1O[C@H](CO)[C@@H](O)[C@H](N)[C@H]1O,0.67%,–
CN1[C@@H]2CC[C@H]1CC(NC(=O)n1c(=O)[nH]c3ccccc31)C2 (some centres not stated),-4.39%,–

Structure (SMILES),activation,outcome
Cc1onc(-c2ccccc2)c1-c1ccc(S(N)(=O)=O)cc1,-4%,–
CC(C)c1cccc(C(C)C)c1N,-4.65%,–
CCC(=O)Nc1cccc(N)c1,-7%,–
Cn1ccc2cc3c(cc21)CCN3C(=O)Nc1cccnc1,3.84%,–
NC1CCN(c2cccc(Cl)n2)CC1,-5.05%,–
CC(C)CCOC(=O)CC(C)C,-5.74%,–
CC1CCN(CCCC(=O)c2ccc(F)cc2)CC1,-1.38%,–
CC(C)(O)C(=O)c1ccc(OCCO)cc1,-6.78%,–
CC(C)=CC(=O)O,0.698%,–
Nc1cc(N)cc(C(=O)O)c1,-2.44%,–
CC(=O)CCc1ccc(O)cc1,4.01%,–
Nc1ccn(C2CO[C@H](CO)O2)c(=O)n1 (some centres not stated),-9.61%,–
O=C(O)/C=C/c1ccc(/C=C/C(=O)O)cc1,-5.22%,–
O=C(O)/C=C/c1ccc(Cn2ccnc2)cc1,0.827% [at 26.2 µM],–
OC[C@H]1O[C@@H]2O[C@H]3[C@H](O)[C@@H](O)[C@@H](O[C@H]4[C@H](O)[C@@H](O)[C@@H](O[C@H]5[C@H](O)[C@@H](O)[C@@H](O[C@H]6[C@H](O)[C@@H](O)[C@@H](O[C@H]7[C@H](O)[C@@H](O)[C@@H](O[C@H]8[C@H](O)[C@@H](O)[C@@H](O[C@H]9[C@H](O)[C@@H](O)[C@@H](O[C@H]1[C@H](O)[C@H]2O)O[C@@H]9CO)O[C@@H]8CO)O[C@@H]7CO)O[C@@H]6CO)O[C@@H]5CO)O[C@@H]4CO)O[C@@H]3CO,0% [at 26.2 µM],–
NC(CS)C(=O)O (configuration not stated),0.276%,–
C1=C\CC/C=C\CC/C=C\CC/1,-2.31%,–

# Target: Peroxisome proliferator-activated receptor gamma (Homo sapiens) (UniProt P37231)
# Experiment: qHTS assay to identify small molecule antagonists of the peroxisome proliferator-activated receptor gamma (PPARg) signaling pathway (AID 743191); note: nearly all actives have a fitted effect of over 30% in size
# Details: HEK293H PPARg-UAS-bla, beta-lactamase ratio, antagonist, 17 h; series mostly up to 62.6 µM; ratio activity, negative = inhibition: at the top concentration
# In short: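 GeneBLAzer PPARg UAS-bla HEK293H cells carrying a UAS-driven beta-lactamase reporter were plated at 3000 cells/well, preincubated 5 h at 37C, then given compound for 17 h at 37C; LiveBLAzer B/G FRET substrate was read after 1 h at room temperature.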
row,Structure (SMILES),"ratio activity, negative = inhibition"
1,CC(C=O)Cc1ccc(C(C)C)cc1 (configuration not stated),8.2%
2,Cc1nccn1CC1CCc2c(c3ccccc3n2C)C1=O (configuration not stated),-7.7%
3,CC(C)(O)Cc1ccccc1,3.1%
4,COc1nc(C)nc(N)n1,-0.0258%
5,C=C[Si](OC)(OC)OC,-0.567%
6,COC(=O)CCCCCCCCC(=O)OC,-13.5% [at 81.1 µM]
7,C#CC(C)(O)CC(C)C (configuration not stated),-6.66%
8,CCC(=O)/C=C/c1ccc(OC)cc1,-2.76%
9,CC(C)(C)CC(C)(C)N,1.25%
10,CC(=O)c1ccc(C)cc1,15.5%
11,Cc1cc(C)cc(OCC2CNC(=O)O2)c1 (configuration not stated),-1.48%
12,NCC[C@H](O)C(=O)N[C@@H]1C[C@H](N)[C@@H](O[C@H]2O[C@H](CN)[C@@H](O)[C@H](O)[C@H]2O)[C@H](O)[C@H]1O[C@H]1O[C@H](CO)[C@@H](O)[C@H](N)[C@H]1O,0.895% [at 0.55 µM]
13,CN1[C@@H]2CC[C@H]1CC(NC(=O)n1c(=O)[nH]c3ccccc31)C2 (some centres not stated),2.77%
14,Cc1onc(-c2ccccc2)c1-c1ccc(S(N)(=O)=O)cc1,0.922%
15,CC(C)c1cccc(C(C)C)c1N,12.4%
16,CCC(=O)Nc1cccc(N)c1,-16.4%
17,NC1CCN(c2cccc(Cl)n2)CC1,-11.1%
18,CC(C)CCOC(=O)CC(C)C,-1.01%
19,CC1CCN(CCCC(=O)c2ccc(F)cc2)CC1,2.48%
20,CC(C)(O)C(=O)c1ccc(OCCO)cc1,-10.3%
21,CC(C)=CC(=O)O,0.145%
22,Nc1cc(N)cc(C(=O)O)c1,12.3%
23,CC(=O)CCc1ccc(O)cc1,3.46%
24,O=C(O)/C=C/c1ccc(/C=C/C(=O)O)cc1,0%
25,OC[C@H]1O[C@@H]2O[C@H]3[C@H](O)[C@@H](O)[C@@H](O[C@H]4[C@H](O)[C@@H](O)[C@@H](O[C@H]5[C@H](O)[C@@H](O)[C@@H](O[C@H]6[C@H](O)[C@@H](O)[C@@H](O[C@H]7[C@H](O)[C@@H](O)[C@@H](O[C@H]8[C@H](O)[C@@H](O)[C@@H](O[C@H]9[C@H](O)[C@@H](O)[C@@H](O[C@H]1[C@H](O)[C@H]2O)O[C@@H]9CO)O[C@@H]8CO)O[C@@H]7CO)O[C@@H]6CO)O[C@@H]5CO)O[C@@H]4CO)O[C@@H]3CO,-0.31% [at 29.1 µM]
26,NC(CS)C(=O)O (configuration not stated),-5.03%
27,C1=C\CC/C=C\CC/C=C\CC/1,-9.86%

# From PubChem BioAssay (Tox21)
